Data reported in PubChem BioAssay (EPA / NIEHS).
Activity calls are given as the source filed them. The calls were made as follows: active = hit-call score of the fitted dose curve at least 0.9, where 1 is the maximum; inactive = score below 0.9.

Experiments:
Details in all cases: mRNA level, 48 h; actives raise or lower the signal
[1] = read-out: Bcl-2 (BID) gene, BID (gene 637); assay: LTEA_HepaRG_BID: Life Technologies and Expression Analysis (LTEA) Assay for Bcl-2 (BID) gene using HepaRG (AID 2283476)
Outline: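 Gene expression by qRT-PCR in HepaRG cells after 48 h exposure, duplicate wells, eight half-log concentrations topping at 100 uM in 0.5% DMSO. Normalized to ACTB, GAPDH, POLR2A; bidirectional fitting relative to DMSO.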

Caspase-3 (Homo sapiens) = Caspase-3 (Homo sapiens) (UniProt P42574); assay: LTEA_HepaRG_CASP3: Life Technologies and Expression Analysis (LTEA) Assay for cysteine-aspartic acid protease (CASP3) using HepaRG (AID 2283477)
Outline: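 Read-out is CASP3 mRNA level by TaqMan qRT-PCR in human HepaRG cells after 48 h chemical exposure. Eight half-log concentrations topping at 100 uM were tested in 0.5% DMSO; gain or loss was fitted relative to DMSO.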

[2] = read-out: Cytochrome P450 (CYP24A1), CYP24A1 (gene 1591); assay: LTEA_HepaRG_CYP24A1: Life Technologies and Expression Analysis (LTEA) Assay for Cytochrome P450 (CYP24A1) using HepaRG (AID 2283478)
Outline: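 HepaRG, 48 h chemical exposure, 8-pt half-log CRC from 100 uM, 0.5% DMSO vehicle, duplicates. Endpoint: CYP24A1 mRNA by Fluidigm TaqMan qRT-PCR, normalized ACTB/GAPDH/POLR2A; gain/loss fit vs DMSO.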

[3] = read-out: Cytochrome P450 (CYP1A2), CYP1A2 (gene 1544); assay: LTEA_HepaRG_CYP1A2: Life Technologies and Expression Analysis (LTEA) Assay for Cytochrome P450 (CYP1A2) using HepaRG (AID 2283479)
Outline: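 CYP1A2 transcript induction or loss, quantified by Fluidigm qRT-PCR against three housekeeping genes, was fitted bidirectionally against 0.5% DMSO controls. Human HepaRG cells received eight half-log concentrations from 100 uM over 48 h.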

[4] = read-out: Cytochrome P450 (CYP2B6), CYP2B6 (gene 1555); assay: LTEA_HepaRG_CYP2B6: Life Technologies and Expression Analysis (LTEA) Assay for Cytochrome P450 (CYP2B6) using HepaRG (AID 2283481)
Outline: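 HepaRG cells plated 48 h, switched to serum-free induction medium, then dosed 48 h (8 points, half-log from 100 uM, 0.5% DMSO). RNA isolated; CYP2B6 expression measured by qRT-PCR; gain or loss fitted relative to DMSO.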

[5] = read-out: Cytochrome P450 2C19 (Homo sapiens) (UniProt P33261); assay: LTEA_HepaRG_CYP2C19: Life Technologies and Expression Analysis (LTEA) Assay for CYP2C19 using HepaRG (AID 2283482)
Outline: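 Transcript levels of CYP2C19 were quantified by qRT-PCR after HepaRG cells were treated for 48 hours with test chemicals up to 100 uM (eight half-log concentrations, 0.5% DMSO vehicle). Gain or loss of signal was fitted relative to DMSO.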

CYP2C8 (gene 1558) = assay: LTEA_HepaRG_CYP2C8: Life Technologies and Expression Analysis (LTEA) Assay for CYP2C8 using HepaRG (AID 2283483)
Outline: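 Differentiated human HepaRG cells were exposed for 48 h in serum-free induction medium to eight half-log concentrations up to 100 uM in 0.5% DMSO, in duplicate. CYP2C8 mRNA was measured by TaqMan qRT-PCR, normalized to ACTB, GAPDH and POLR2A, and fitted bidirectionally against DMSO.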

CYP2C9 (gene 1559) = assay: LTEA_HepaRG_CYP2C9: Life Technologies and Expression Analysis (LTEA) Assay for CYP2C9 using HepaRG (AID 2283484)
Outline: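 Differentiated human HepaRG cells were exposed 48 h in serum-free induction medium to eight half-log concentrations up to 100 uM in 0.5% DMSO. CYP2C9 mRNA was measured by qRT-PCR, normalized to ACTB, GAPDH and POLR2A, and fitted bidirectionally against DMSO.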

CYP2E1 (gene 1571) = assay: LTEA_HepaRG_CYP2E1: Life Technologies and Expression Analysis (LTEA) Assay for CYP2E1 using HepaRG (AID 2283485)
Outline: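 HepaRG cells, plated 48 h, then exposed 48 h in serum-free induction medium to eight half-log concentrations from 100 uM in 0.5% DMSO, duplicate. CYP2E1 mRNA by qRT-PCR, normalized to ACTB/GAPDH/POLR2A; bidirectional fit versus DMSO.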

CYP4A11 (gene 1579) = assay: LTEA_HepaRG_CYP4A11: Life Technologies and Expression Analysis (LTEA) Assay for CYP4A11 using HepaRG (AID 2283486)
Outline: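 HepaRG, 48 h chem exposure, 8 conc (100 uM top, half-log), 0.5% DMSO vehicle; qRT-PCR readout, housekeeping-gene normalized; bidirectional curve fit vs DMSO baseline.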

[6] = read-out: Cytochrome P450 3A4 (Homo sapiens) (UniProt P08684); assay: LTEA_HepaRG_CYP3A4: Life Technologies and Expression Analysis (LTEA) Assay for CYP3A4 using HepaRG (AID 2283487)
Outline: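 Differentiated HepaRG cells in serum-free induction medium exposed in duplicate for 48 h to 8 half-log concentrations up to 100 uM in 0.5% DMSO. CYP3A4 mRNA measured by qRT-PCR normalized to ACTB, GAPDH and POLR2A; bidirectional fit versus DMSO.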

[7] = read-out: Pro-epidermal growth factor (Homo sapiens) (UniProt P01133); assay: LTEA_HepaRG_EGF: Life Technologies and Expression Analysis (LTEA) Assay for Epidermal growth factor (EGF) using HepaRG (AID 2283489)
Outline: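 HepaRG, 48 h dosing, 100 uM top, half-log x8, 0.5% DMSO. Readout: TaqMan qRT-PCR (Fluidigm array), housekeeping-normalized. Gain or loss of signal fit vs DMSO.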

[8] = read-out: Early growth response protein 1 (EGR1) transcription factor, EGR1 (gene 1958); assay: LTEA_HepaRG_EGR1: Life Technologies and Expression Analysis (LTEA) Assay for Early growth response protein 1 (EGR1) transcription factor using HepaRG (AID 2283490)
Outline: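 Differentiated human HepaRG cells in serum-free induction medium were exposed in duplicate for 48 h to eight concentrations (top 100 uM, half-log steps) in 0.5% DMSO. EGR1 mRNA was quantified by qRT-PCR, normalized to ACTB, GAPDH and POLR2A, and fitted bidirectionally versus DMSO.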

[9] = read-out: Ezrin (EZR), EZR (gene 7430); assay: LTEA_HepaRG_EZR: Life Technologies and Expression Analysis (LTEA) Assay for Ezrin (EZR) using HepaRG (AID 2283491)
Outline: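 Differentiated human HepaRG cells, 48 h after plating, were exposed in serum-free induction medium for 48 hours to eight half-log concentrations up to 100 uM in 0.5% DMSO. EZR mRNA was measured by TaqMan qRT-PCR, normalized to ACTB, GAPDH and POLR2A, and fitted bidirectionally against DMSO.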

[10] = read-out: Cytochrome P450 3A7 (Homo sapiens) (UniProt P24462); assay: LTEA_HepaRG_CYP3A7: Life Technologies and Expression Analysis (LTEA) Assay for CYP3A7 using HepaRG (AID 2283492)
Outline: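 Human HepaRG liver cells, 48 h post-plating, switched to serum-free induction medium and exposed in duplicate for 48 h. Dosing: 100 uM top, half-log dilutions, 8 points, 0.5% DMSO vehicle. Read-out: CYP3A7 mRNA, gain or loss fitted against DMSO baseline.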

[11] = read-out: Fatty Acid-Binding Protein 1 (FABP1), FABP1 (gene 2168); assay: LTEA_HepaRG_FABP1: Life Technologies and Expression Analysis (LTEA) Assay for Fatty Acid-Binding Protein 1 (FABP1) using HepaRG (AID 2283494)
Outline: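 Differentiated human HepaRG cells were exposed in duplicate for 48 h in serum-free induction medium to 8-point half-log concentration series topping at 100 uM in 0.5% DMSO. FABP1 mRNA measured by TaqMan qRT-PCR, normalized to ACTB/GAPDH/POLR2A; bidirectional fit versus DMSO.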

CYP3A5 (gene 1577) = assay: LTEA_HepaRG_CYP3A5: Life Technologies and Expression Analysis (LTEA) Assay for CYP3A5 using HepaRG (AID 2283493)
Outline: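 HepaRG cells, plated 48 h then in serum-free induction medium, dosed in duplicate for 48 h with eight half-log concentrations up to 100 uM in 0.5% DMSO. Gene mRNA by Fluidigm TaqMan qRT-PCR, normalized to ACTB, GAPDH, POLR2A.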

[12] = read-out: Cytochrome P450 4A22 (Homo sapiens) (UniProt Q5TCH4); assay: LTEA_HepaRG_CYP4A22: Life Technologies and Expression Analysis (LTEA) Assay for Cytochrome P450 4A22 (CYP4A22) using HepaRG (AID 2283495)
Outline: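 Readout is CYP4A22 transcript induction or loss, quantified by qRT-PCR and normalized to ACTB, GAPDH and POLR2A. Human HepaRG cells receive test chemicals for 48 h at eight half-log concentrations from 100 uM in 0.5% DMSO.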

Measured: AC50

Chain of Caspase-3 (Homo sapiens) (P42574 whole entry, looked up): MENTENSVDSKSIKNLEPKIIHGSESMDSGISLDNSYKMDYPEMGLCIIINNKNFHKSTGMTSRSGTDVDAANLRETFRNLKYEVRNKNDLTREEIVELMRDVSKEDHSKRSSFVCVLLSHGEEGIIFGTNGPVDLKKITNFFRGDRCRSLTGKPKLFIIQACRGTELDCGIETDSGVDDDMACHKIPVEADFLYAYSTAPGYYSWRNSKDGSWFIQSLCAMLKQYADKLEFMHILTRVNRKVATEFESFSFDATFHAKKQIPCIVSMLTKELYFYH
Chain of Cytochrome P450 2C19 (Homo sapiens) (P33261 whole entry, looked up): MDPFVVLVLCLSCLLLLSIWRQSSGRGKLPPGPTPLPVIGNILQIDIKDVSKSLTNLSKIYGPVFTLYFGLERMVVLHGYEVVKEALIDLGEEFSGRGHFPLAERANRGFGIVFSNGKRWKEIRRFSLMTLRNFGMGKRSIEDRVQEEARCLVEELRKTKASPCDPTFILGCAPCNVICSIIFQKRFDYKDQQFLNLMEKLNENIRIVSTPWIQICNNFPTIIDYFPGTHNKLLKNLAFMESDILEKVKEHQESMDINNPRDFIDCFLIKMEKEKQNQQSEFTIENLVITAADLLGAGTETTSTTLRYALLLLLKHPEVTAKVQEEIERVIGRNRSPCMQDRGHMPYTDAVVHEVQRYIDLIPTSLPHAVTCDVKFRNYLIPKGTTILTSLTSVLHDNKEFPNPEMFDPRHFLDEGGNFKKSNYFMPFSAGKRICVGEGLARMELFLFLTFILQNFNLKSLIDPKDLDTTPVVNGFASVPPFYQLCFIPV
Chain of Cytochrome P450 3A7 (Homo sapiens) (P24462 whole entry, looked up): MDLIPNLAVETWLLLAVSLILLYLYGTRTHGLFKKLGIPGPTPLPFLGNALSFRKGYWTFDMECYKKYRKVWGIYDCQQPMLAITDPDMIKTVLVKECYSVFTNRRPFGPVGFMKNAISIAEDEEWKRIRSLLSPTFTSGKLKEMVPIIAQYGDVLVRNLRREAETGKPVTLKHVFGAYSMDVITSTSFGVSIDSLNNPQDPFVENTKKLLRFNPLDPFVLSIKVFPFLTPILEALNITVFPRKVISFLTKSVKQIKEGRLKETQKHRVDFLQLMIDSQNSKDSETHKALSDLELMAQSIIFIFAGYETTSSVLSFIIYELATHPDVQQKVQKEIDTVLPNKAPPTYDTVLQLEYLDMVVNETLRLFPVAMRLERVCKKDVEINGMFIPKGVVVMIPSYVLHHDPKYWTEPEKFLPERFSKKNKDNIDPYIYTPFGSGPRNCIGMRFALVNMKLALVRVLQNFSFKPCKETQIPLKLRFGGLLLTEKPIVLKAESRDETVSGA
Chain of Cytochrome P450 3A4 (Homo sapiens) (P08684 whole entry, looked up): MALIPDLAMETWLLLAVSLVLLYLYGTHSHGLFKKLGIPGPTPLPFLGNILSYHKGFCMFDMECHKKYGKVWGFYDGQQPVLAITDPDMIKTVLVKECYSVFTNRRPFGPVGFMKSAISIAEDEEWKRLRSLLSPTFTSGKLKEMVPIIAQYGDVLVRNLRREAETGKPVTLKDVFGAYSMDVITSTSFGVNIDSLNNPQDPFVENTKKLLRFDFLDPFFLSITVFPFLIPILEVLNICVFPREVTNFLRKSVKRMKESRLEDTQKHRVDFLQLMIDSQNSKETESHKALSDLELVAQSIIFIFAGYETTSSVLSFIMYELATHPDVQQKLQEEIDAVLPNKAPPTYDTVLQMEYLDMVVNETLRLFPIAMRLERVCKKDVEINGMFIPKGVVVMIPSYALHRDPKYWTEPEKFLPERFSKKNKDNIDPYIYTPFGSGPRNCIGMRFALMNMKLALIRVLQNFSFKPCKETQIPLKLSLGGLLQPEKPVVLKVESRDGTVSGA

Nc1c(Cl)cc([N+](=O)[O-])cc1Cl
inactive: [2] | [7]
active: [1] 83.3 µM | Caspase-3 (Homo sapiens) 17.3 µM | [3] 13 µM | [4] 11.8 µM | [5] 85 µM | CYP2C8 (gene 1558) 78.4 µM | CYP2C9 (gene 1559) 63.8 µM | CYP2E1 (gene 1571) 40.4 µM | CYP4A11 (gene 1579) 67.4 µM | [6] 11.5 µM | [8] 31.8 µM | [9] 50 µM | [10] 84.2 µM | [11] 41.8 µM

CCCCSP(=O)(SCCCC)SCCCC
inactive: [1] | Caspase-3 (Homo sapiens) | [2] | CYP2C8 (gene 1558) | CYP2C9 (gene 1559) | [7] | [8] | [9] | [10] | CYP3A5 (gene 1577)
active: [3] 13 µM | [4] 12.5 µM | [5] 12.8 µM | CYP2E1 (gene 1571) 63.4 µM | CYP4A11 (gene 1579) 76.2 µM | [6] 26.1 µM | [11] 92.5 µM

CCNc1nc(Cl)nc(NC(C)(C)C#N)n1
inactive: [1] | Caspase-3 (Homo sapiens) | [2] | [3] | CYP2C8 (gene 1558) | [7] | [8] | [9] | CYP3A5 (gene 1577) | [11]
active: [4] 1.68 µM | [5] 12.4 µM | CYP2E1 (gene 1571) 13.2 µM | CYP4A11 (gene 1579) 39.9 µM | [6] 4.42 µM | [10] 1.77 µM

COc1ccc(C(=CC(=O)N2CCOCC2)c2ccc(Cl)cc2)cc1OC
inactive: [1] | Caspase-3 (Homo sapiens) | [2] | [3] | [7] | [8] | [9] | [10] | [11]
active: [4] 0.00252 µM | [5] 10.4 µM | CYP2E1 (gene 1571) 15.3 µM | CYP4A11 (gene 1579) 59 µM | [6] 9.63 µM

C=C(C)[C@H]1Cc2c(ccc3c2O[C@@H]2COc4cc(OC)c(OC)cc4[C@@H]2C3=O)O1
inactive: [1] | Caspase-3 (Homo sapiens) | [2]
active: [3] 0.679 µM | [4] 0.5 µM | [5] 2.75 µM | CYP2C9 (gene 1559) 3.67 µM | CYP2E1 (gene 1571) 0.591 µM | CYP4A11 (gene 1579) 0.838 µM | [7] 50 µM | [8] 15.7 µM | [9] 1 µM | CYP3A5 (gene 1577) 11.5 µM | [11] 1.25 µM | [12] 0.834 µM

CCCCOC(=O)[C@@H](C)Oc1ccc(Oc2ccc(C#N)cc2F)cc1
active: [3] 38.5 µM | CYP4A11 (gene 1579) 32.4 µM | [12] 18.7 µM
inactive: [1] | Caspase-3 (Homo sapiens) | [2] | [4] | [5] | CYP2C9 (gene 1559) | CYP2E1 (gene 1571) | [6] | [7] | [8] | [9] | [10] | CYP3A5 (gene 1577) | [11]

COP(=O)(OC)SCn1c(=O)oc2cc(Cl)cnc21
inactive: Caspase-3 (Homo sapiens) | [2] | [3] | CYP2E1 (gene 1571) | [7] | [8] | [9] | [11]
active: [1] 0.00316 µM | [4] 50 µM | [5] 50 µM | CYP4A11 (gene 1579) 36.2 µM | [6] 37.3 µM | [10] 50 µM | CYP3A5 (gene 1577) 37.8 µM
